Shown are actives, neighbours in structure and some others; about 14% of the full set was active somewhere.
NS1 function inh – qHTS Assay for Inhibitors of Influenza NS1 Protein Function. Potency, µM (doses to about 46.1 µM). actives 0.4% (n = 270,000); calls by dose curve; further: actives are rising curves; nearly all actives have a fitted effect of over 50% in size
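Compounds were scored for reversing the slow growth caused by influenza A NS1 in S. cerevisiae, measured by optical density at 600 nm. Assay medium contained 2% galactose at pH 6.0; NS1-free yeast of the same strain were the positive control.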
LmPK inhibitor – qHTS Assay for Inhibitors of Leishmania Mexicana Pyruvate Kinase (LmPK); Potency, µM (series often up to 57.5 µM), most hits filed as inhibitors; Q27686; actives 0.37% (n = 290,000); purified LmPK, Kinase-Glo ATP luminescence, 1 h
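qHTS format; LmPK 0.1 nM; substrates PEP 0.5 mM and ADP 0.1 mM. One-hour room-temperature incubation, then coupled luciferase luminescence; 0.5 nM enzyme wells mark activation.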
FBPA Giardia inh – qHTS Assay for Inhibitors of Fructose-1,6-bisphosphate Aldolase from Giardia Lamblia. A8B2U2. actives 0.71% (n = 290,000). AID 2451, 2010. purified Giardia FBPA. Potency, µM (doses to about 59.6 µM), usual class: inhibitors; further: nearly all actives have a fitted effect of over 55% in size
Target sequence (A8B2U2 whole entry, looked up): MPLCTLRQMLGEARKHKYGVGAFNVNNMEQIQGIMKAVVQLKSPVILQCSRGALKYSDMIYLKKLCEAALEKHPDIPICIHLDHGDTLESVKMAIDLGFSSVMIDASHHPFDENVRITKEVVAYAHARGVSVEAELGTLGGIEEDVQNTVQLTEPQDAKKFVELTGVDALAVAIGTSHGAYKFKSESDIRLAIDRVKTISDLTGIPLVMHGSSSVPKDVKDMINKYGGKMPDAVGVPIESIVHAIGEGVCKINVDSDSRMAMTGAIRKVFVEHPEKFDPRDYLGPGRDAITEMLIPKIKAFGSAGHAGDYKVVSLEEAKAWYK
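40 nM FBPA preincubated 10 min at RT with compound (up to 57.5 uM final), then substrate plus GAPDH/TPI/NAD/arsenate coupling and diaphorase/resazurin added. Fluorescence read after 20 min at RT, 525/598 nm.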
Shiga toxin inh – A qHTS for Small Molecule Inhibitors of Shiga Toxin; Vero cells, Shiga toxin protein synthesis inhibition reporter; inhibition, % at 38.7 µM; actives 9.2% (n = 290,000); AID 2315, 2010; in the data active means inhibition mostly above about 28%, no sharp cut-off; inactive means mostly below about 43%
CHX counter – Cycloheximide Counterscreen for Small Molecule Inhibitors of Shiga Toxin | cell reporter, cycloheximide protein synthesis inhibition counterscreen | max response, % | actives 12% (n = 300,000); in the data active means max response mostly above about 13%, no sharp cut-off; inactive means mostly below about 14%; further: read at 38.3 µM for the half of the compounds with a filed dose
A number is an active result; - = inactive; ? = inconclusive; . = not tested or not shown; + = active, no number; [ ] = remark or other dose. Unless noted, the call rests on the fitted dose curve; in most records, active means well fitted curve in the direction sought with a large enough effect; inconclusive means small, poorly fitted or top-dose-only effect, or another doubt; inactive means no such curve, though single readings can be large; an effect the other way counts as inactive or inconclusive.

SMILES	NS1 function inh	LmPK inhibitor	FBPA Giardia inh	Shiga toxin inh	CHX counter
Nc1nnn(CC(=O)N/N=C/c2cn[nH]c2-c2ccccc2)n1	-	-	-	-	-
O=C(Nc1ccccc1C(=O)N/N=C/c1ccc(O)cc1)c1ccccc1	-	14µM	-	-	29
Cn1ccnc1SCCNC(=O)CCc1nnc(CCCCc2ccccc2)o1	-	-	-	23	-
COc1ccc(N=C2CCS(=O)(=O)c3sccc32)cc1	-	-	-	-	41
COc1cccc([C@@H]2Oc3ccc(OC)cc3/C(=N/O[C@@H](C)CN3CCCCc4nc(C)c(C)cc43)[C@@H]2O)c1	.	.	-[12.9 µM]	.	.
Cc1sc(NC(=O)/C=C/c2ccco2)c(C(=O)O)c1C	-	-	?	-	25
c1ccc2c(c1)nc(N1CCN(C3CCCCC3)CC1)c1nnnn12	-	-	-	-	-
CN(C)c1nc2ccccc2n(C)c1=O	.	-	-	-	-
Cc1ccc(-c2nc(N)sc2C)cc1	.	-	-	33.1	14.8
O=c1c(-c2ccccc2)coc2cc(O)cc(O)c12	.	.	19.9µM	.	.
Cc1ccc(N2CCN(c3ccc(C)cc3)C2c2cccnc2)cc1	-	-	-	-	19
Nc1ccc(O)c(-c2nc3ccccc3s2)c1	-	-	?	45	47
COC(=O)C1(C)CCc2cc(OC)ccc2C1=O (stereo not given)	-	-	-	-	-
Cc1cc(C)cc(OCc2nnc(N)s2)c1	-	-	-	-	-
CC(C)CCN(CCC(C)C)C(CO)(CO)CO	-	-	?	-	-
Cc1ccc2nc(-c3ccc(-c4ccccn4)s3)cn2c1	-	-	?	68.6	44.7
O=C(NCC1CCOCC1)c1ccc2nc(Cc3cccc(Cl)c3)oc2c1	-	-	.	-	-
O=C(N/N=C/c1ccccc1C(=O)O)c1ccc(COc2cccc3cccnc23)cc1	.	-	-	-	-
Cc1cc(-c2ccccc2)n(-c2ccccc2)n1	-	-	-	93.9	40.1
CC(C)=C(NC(=O)c1ccccc1)C(=O)N/N=C/c1ccc(O)cc1	-	-	-	-	31
COCCNC(=O)c1ccc2c(c1)ncn2-c1cccc(C)c1	-	-	-	-	15
O=C(NNC(=S)Nc1ccccc1)c1ccco1	-	-	-	-	-
C/C(=N/NC(=O)c1ccccn1)c1ccco1	-	14µM	.	-	-
O=C(NCCO)/C(=C/c1ccc2c(c1)OCO2)NC(=O)c1ccc(Br)cc1	-	-	-	74.3	40.6
O=C(CCc1ccccn1)N1CCCC(CNS(=O)(=O)c2cccs2)C1 (stereo not given)	-	-	-	-	-
SMILES	NS1 function inh	LmPK inhibitor	FBPA Giardia inh	Shiga toxin inh	CHX counter
CO[C@H]1COC(=O)[C@H](C)NC(=O)C/C=C\[C@@H](C)[C@@H](NS(=O)(=O)c2ccc(C)cc2)COC(=O)[C@H](OCc2ccccc2)/C=C\[C@@H]1C	.	.	-[12.9 µM]	.	.
Cc1ccc(C(=O)NCc2ccccn2)c(Cl)c1	-	-	-	63	31
COc1cccc2c(=O)n(CC(=O)Nc3ccc(F)cc3)ccc12	-	-	-	-	-
O=C1C2C3C=CC(C4CC34)C2C(=O)N1/N=C/c1c[nH]c2ccccc12 (stereo not given)	.	-	-	115	46
COc1cccc(/C=N/Nc2ccc([N+](=O)[O-])cc2)c1O	-	-	-	76	33
O=C(CSc1ccccc1)N1CCN(S(=O)(=O)c2ccccc2)CC1	-	-	.	-	-
Clc1ccc(CSCc2ccc(Cl)cc2Cl)c(Cl)c1	-	.	.	.	.
O=S(=O)(NCC1CN(S(=O)(=O)c2c(F)cccc2F)C1)c1ccc2c(c1)OCCO2	.	.	.	-	-
Cc1nc(NC(C)c2ccccc2)sc1C(=O)Nc1ccccc1 (stereo not given)	.	-	-	-	-
O=C(N/N=C/c1cc(O)ccc1[N+](=O)[O-])c1ccc2c(c1)OCCO2	-	-	-	-	15
O=C(NC1CCCCC1NC(=O)c1cccs1)c1cccs1 (stereo not given)	-	-	-	-	-
Cc1ccccc1N1CCN(CCC(=O)Nc2ccc(F)cc2)CC1	-	-	-	.	-
Cc1c(NC(=O)c2cc(-c3cccc(Cl)c3)on2)c(=O)n(-c2ccccc2)n1C	-	-	-	-	-
CC(=O)Nc1sc(N/N=C/c2ccccc2F)nc1-c1ccc(C)cc1	-	-	-	92	42
CC(C)Oc1ccc(C(=O)Nc2ccc(N3CCCCC3)cc2)cc1	-	-	-	-	-
C[C@@H]1CC[C@@H]2N(C1)C[C@H]1[C@@](O)([C@H](O)C[C@]3(O)[C@H]4CC[C@H]5[C@]6(O)O[C@]4(C[C@]13O)[C@@]5(C)CC[C@@H]6O)[C@@]2(C)O	-	.	.	.	.
CC(C)(C)C(=O)CSc1nc2ncc(Br)cc2[nH]1	-	-	-	-	35.6
Cc1nn(-c2ccccc2)c(C)c1NC(=O)COC(=O)c1ccccc1OC(F)F	-	-	.	-	-
COCCNC(=O)CN(C(=O)CCC(=O)Nc1ccccn1)c1cc(C)ccc1C	-	-	-	-	-
CCOC(=O)C(C(=O)c1ccccc1)[C@H](CCc1ccccc1)NC(=O)OC (stereo not given in full)	.	.	-	.	.
CCOC(=O)c1[nH]c(C)c(C(=O)Nc2ccc(C)cc2C)c1C	-	-	-	-	-
CC(C)CNc1nc(N)c([N+](=O)[O-])c(N2CCCCCC2)n1	-	-	-	-	-
O=C(Nc1ccc(CN2CCOCC2)cc1)c1cc2ccccc2o1	-	-	-	64	34
CCOC(=O)Cn1nnnc1C(CC)N(Cc1cccs1)Cc1cc2ccc(OC)cc2[nH]c1=O (stereo not given)	-	-	-	-	8.5
Cc1ccccc1OCCCC(=O)Nc1ccc2c(c1)OCO2	-	-	-	+	31.9
SMILES	NS1 function inh	LmPK inhibitor	FBPA Giardia inh	Shiga toxin inh	CHX counter
CCc1ccc2nc(Nc3nc(COC)cc(=O)[nH]3)nc(C)c2c1	-	-	-	-	-
Cc1cc(C)c(S(=O)(=O)/N=C2\C=C(NS(=O)(=O)c3ccccc3)C(=O)c3ccccc32)c(C)c1	-	-	?	-	-
Cc1ccc(Nc2nc(Cl)nc(NC3CCCCC3)n2)cc1	-	-	-	62.4	25.0
CCC(C)C(=O)Nc1nc2ccc(OC)cc2s1 (stereo not given)	-	-	-	71	42
N/C(=N\OC(=O)CCCOc1ccccc1)c1ccccn1	-	-	-	42	26
Cn1c(SCc2ccccc2Cl)nnc1-c1cnccn1	-	-	-	132.5	24.3
COc1ccc(/C=N/Nc2nc(-c3ccc(C)cc3)c(NC(C)=O)s2)cc1	-	-	-	-	-
COC(=O)N1[C@H](Cc2ccccc2)C=C[C@]1(C)C(=O)NCc1ccc(N(C)C)cc1	.	.	-	.	.
Cc1csc(NC(=O)NCC2CCCC(CNC(=O)Nc3nc(C)cs3)C2)n1 (stereo not given)	-	-	-	42.6	30.4
COc1cccc(OC)c1C(=O)NNC(=O)c1cccc(COc2ccc3c(c2)CCC3)c1	-	-	-	184	65
COc1ccc(/C=N/NC(=S)Nc2ccccc2)cc1	-	-	-	75	55
